Results: PubChem BioAssay (NCATS)
Inconclusive results are not listed. Entries that show only a call come without a potency. Calls of active or inactive are those of the source. Calls come from the whole dose curve; as a rule, active = well fitted inhibition curve with a large enough effect; inconclusive = small, poorly fitted or top-dose-only effect; inactive = flat fitted curve, though single readings scatter.

Each compound was assayed against Lysine-specific demethylase 5B (Homo sapiens) (UniProt Q9UGL1) (assay: Optimization screen for KDM5B Histone Demethylases FDH coupled qHTS against the LOPAC library (AID 1347166)). Details: KDM5B demethylation, FDH-coupled NADH fluorescence (FDH is formaldehyde dehydrogenase); series mostly up to 57.5 µM.
Chain of Lysine-specific demethylase 5B (Homo sapiens) (Q9UGL1 whole entry, looked up): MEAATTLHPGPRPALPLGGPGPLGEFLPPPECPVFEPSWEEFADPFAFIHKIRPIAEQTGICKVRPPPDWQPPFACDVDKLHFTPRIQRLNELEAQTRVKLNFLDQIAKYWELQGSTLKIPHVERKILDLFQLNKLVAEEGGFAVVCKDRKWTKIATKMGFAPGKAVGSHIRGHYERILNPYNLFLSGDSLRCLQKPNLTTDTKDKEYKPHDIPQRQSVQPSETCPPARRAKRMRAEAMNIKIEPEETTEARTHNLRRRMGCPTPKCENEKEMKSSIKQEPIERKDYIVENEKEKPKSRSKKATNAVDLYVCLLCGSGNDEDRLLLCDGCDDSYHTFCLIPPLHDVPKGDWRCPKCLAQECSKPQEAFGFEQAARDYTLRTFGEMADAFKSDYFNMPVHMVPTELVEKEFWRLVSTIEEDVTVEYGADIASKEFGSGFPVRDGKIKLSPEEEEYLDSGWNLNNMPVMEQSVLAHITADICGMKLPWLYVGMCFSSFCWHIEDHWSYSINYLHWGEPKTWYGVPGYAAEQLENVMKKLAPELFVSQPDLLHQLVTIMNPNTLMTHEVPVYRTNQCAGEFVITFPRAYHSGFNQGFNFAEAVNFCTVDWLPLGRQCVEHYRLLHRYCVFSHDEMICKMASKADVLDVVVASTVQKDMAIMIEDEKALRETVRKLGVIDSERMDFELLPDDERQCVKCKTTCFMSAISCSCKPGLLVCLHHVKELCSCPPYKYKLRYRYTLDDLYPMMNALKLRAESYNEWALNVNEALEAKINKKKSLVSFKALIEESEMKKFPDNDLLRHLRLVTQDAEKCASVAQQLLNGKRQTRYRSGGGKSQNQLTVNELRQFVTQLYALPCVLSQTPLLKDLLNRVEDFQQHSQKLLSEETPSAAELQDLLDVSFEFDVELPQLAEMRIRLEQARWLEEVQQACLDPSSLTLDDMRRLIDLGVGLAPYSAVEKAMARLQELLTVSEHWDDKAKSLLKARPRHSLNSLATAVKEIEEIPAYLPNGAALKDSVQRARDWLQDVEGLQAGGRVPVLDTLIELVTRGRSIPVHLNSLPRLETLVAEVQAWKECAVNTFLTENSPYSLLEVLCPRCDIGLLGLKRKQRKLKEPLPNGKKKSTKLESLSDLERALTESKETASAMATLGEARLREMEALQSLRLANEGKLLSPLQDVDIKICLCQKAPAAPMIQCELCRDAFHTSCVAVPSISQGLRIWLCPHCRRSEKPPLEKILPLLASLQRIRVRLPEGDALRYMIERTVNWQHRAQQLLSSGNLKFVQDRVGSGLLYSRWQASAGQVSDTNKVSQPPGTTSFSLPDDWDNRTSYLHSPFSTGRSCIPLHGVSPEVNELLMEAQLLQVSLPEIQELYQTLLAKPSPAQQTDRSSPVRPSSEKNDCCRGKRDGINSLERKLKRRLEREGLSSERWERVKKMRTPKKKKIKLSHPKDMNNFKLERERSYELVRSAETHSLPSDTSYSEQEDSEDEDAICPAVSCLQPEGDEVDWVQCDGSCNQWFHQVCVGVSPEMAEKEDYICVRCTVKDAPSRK
How it was run: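 KDM5BDeltaAP (200nM final) preincubated 10 min with compound, then 12.5uM H3K4Me3, 25uM a-ketoglutarate, ascorbate, Fe(II), NAD+ and FDH added; 50mM HEPES pH 7.5, 0.01% Tween-20. NADH fluorescence (340/450 nm) change over 30 min, room temperature.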
`C/C(O)=C(\C#N)C(=O)Nc1cc(Br)ccc1Br` was tested, and the Potency was “inactive”.
For `CC(C)(O)[C@@H]1C2OC(=O)[C@@H]1[C@]1(O)C[C@H]3O[C@]34C(=O)O[C@H]2[C@]14C` (tested in a mixture with another compound), the Potency was “inactive”.
With `COc1cc(CC(C)N)c(OC)cc1I` (stereo unspecified) the Potency was “inactive”.
With `CN1CCc2cccc(Cl)c2CC1` the Potency was “inactive”.
`COc1ccc(OC)c(C(O)C(C)N)c1` (stereo unspecified) was tested, and the Potency was “inactive”.
In the case of `C[N+]1(C)CCc2cc3c(cc2[C@H]1[C@@H]1OC(=O)c2c1ccc1c2OCO1)OCO3`, the Potency is reported as “inactive”.
For `O=C1C=CC(=O)C=C1`, the Potency was “inactive”.
For `COc1ccc2c(c1)c(CCN1CCOCC1)c(C)n2C(=O)c1cccc(Cl)c1Cl`, the Potency was “inactive”.
`Oc1ccc2c3c1O[C@H]1c4oc5ccccc5c4C[C@@]4(O)C(C2)N(CC2CC2)CCC314` (stereo partly specified) was tested, and the Potency was “inactive”.
In the case of `N[C@@H](Cn1ccc(=O)[nH]c1=O)C(=O)O`, the Potency is reported as “inactive”.
With `COc1ccc2c(c1)/C(=C/c1cnc[nH]1)C(=O)N2` the Potency was “inactive”.
`N[C@@]1(C(=O)O)CC[C@@H](C(=O)O)C1` was tested, and the Potency was “inactive”.
In the case of `C[Se]C[C@H](N)C(=O)O`, the Potency is reported as “inactive”.
`COc1ccc2c(c1)[C@@]13CCCC[C@H]1[C@@H](C2)NCC3` was tested, and the Potency was “inactive”.
With `COc1ccc(CNC(=O)/C=C/c2ccc3[nH]cc(CCN(C)C)c3c2)cc1` the Potency was “inactive”.
With `NC(=O)c1cc(N2CC2)c([N+](=O)[O-])cc1[N+](=O)[O-]` the Potency was “inactive”.
For `CCCN1CCc2cc(O)cc3c2[C@H]1Cc1ccc(O)c(O)c1-3`, the Potency was “inactive”.
For `C[C@@H]1O[C@@H](O[C@H]2C[C@@H](O)[C@]3(CO)[C@@H]4C(CC[C@]3(O)C2)[C@@]2(O)CC[C@H]([C@@H]3COC(=O)C3)[C@@]2(C)C[C@H]4O)[C@H](O)[C@H](O)[C@H]1O` (stereo partly specified), the Potency was “inactive”.
`CC(N)c1cccc(Cl)c1Cl` (stereo unspecified) was tested, and the Potency was “inactive”.
With `O=C1CC[C@@]2(O)C3Cc4ccc(O)c5c4C2(CCN3CC2CC2)[C@H]1O5` (stereo partly specified) the Potency was “inactive”.
For `OC1CCCCC1N1CCC(c2ccccc2)CC1` (stereo unspecified), the Potency was “inactive”.
In the case of `N[C@@H](CCl)C(=O)O`, the Potency is reported as “inactive”.
`CCn1cnc2c(Nc3cccc(Cl)c3)nc(N[C@@H]3CCCC[C@@H]3N)nc21` was tested, and the Potency was “inactive”.
With `c1ccc2cc(CC3=NCCN3)ccc2c1` the Potency was “inactive”.
In the case of `CCS(=O)(=O)Nc1cccc(C(=C2CCCCC2)c2cnc[nH]2)c1`, the Potency is reported as “inactive”.
With `CC(=O)NBr` the Potency was “inactive”.
For `C[C@H](N)CN1CCc2ccc(Br)cc21`, the Potency was “inactive”.
With `C=CCN1C[C@@H](C)N([C@H](c2ccc(C(=O)N(CC)CC)cc2)c2cccc(OC)c2)C[C@@H]1C` the Potency was “inactive”.
With `CCCN1CCC[C@@H](c2cccc(O)c2)C1` the Potency was “inactive”.
In the case of `Cc1o[nH]c(=O)c1CC(N)C(=O)O` (stereo unspecified), the Potency is reported as “inactive”.
`COc1ccc2[nH]c3c(c2c1)CCNC3` was tested, and the Potency was “inactive”.
